From PubChem BioAssay
An excerpt weighted towards active compounds, which were near 2.4% of everything screened.
TMEM16A inh – TMEM16A chloride channel inhibitors, primary screen, cell-based, HTS; HEK293 TMEM16A/YFP iodide influx fluorescence, ionomycin; normalized B-score (activity score, 25-100; higher = stronger inhibition) at 10 µM; 1.2% of 310,000 active; AID 588511, 2011;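 active means ratio plate-corrected score three or more library SD toward inhibition, starting fluorescence score within five deviations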;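 further: score derived from kinetic fluorescence span divided by baseline fluorescence per well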
Target sequence (Q8BHY3 whole entry, looked up): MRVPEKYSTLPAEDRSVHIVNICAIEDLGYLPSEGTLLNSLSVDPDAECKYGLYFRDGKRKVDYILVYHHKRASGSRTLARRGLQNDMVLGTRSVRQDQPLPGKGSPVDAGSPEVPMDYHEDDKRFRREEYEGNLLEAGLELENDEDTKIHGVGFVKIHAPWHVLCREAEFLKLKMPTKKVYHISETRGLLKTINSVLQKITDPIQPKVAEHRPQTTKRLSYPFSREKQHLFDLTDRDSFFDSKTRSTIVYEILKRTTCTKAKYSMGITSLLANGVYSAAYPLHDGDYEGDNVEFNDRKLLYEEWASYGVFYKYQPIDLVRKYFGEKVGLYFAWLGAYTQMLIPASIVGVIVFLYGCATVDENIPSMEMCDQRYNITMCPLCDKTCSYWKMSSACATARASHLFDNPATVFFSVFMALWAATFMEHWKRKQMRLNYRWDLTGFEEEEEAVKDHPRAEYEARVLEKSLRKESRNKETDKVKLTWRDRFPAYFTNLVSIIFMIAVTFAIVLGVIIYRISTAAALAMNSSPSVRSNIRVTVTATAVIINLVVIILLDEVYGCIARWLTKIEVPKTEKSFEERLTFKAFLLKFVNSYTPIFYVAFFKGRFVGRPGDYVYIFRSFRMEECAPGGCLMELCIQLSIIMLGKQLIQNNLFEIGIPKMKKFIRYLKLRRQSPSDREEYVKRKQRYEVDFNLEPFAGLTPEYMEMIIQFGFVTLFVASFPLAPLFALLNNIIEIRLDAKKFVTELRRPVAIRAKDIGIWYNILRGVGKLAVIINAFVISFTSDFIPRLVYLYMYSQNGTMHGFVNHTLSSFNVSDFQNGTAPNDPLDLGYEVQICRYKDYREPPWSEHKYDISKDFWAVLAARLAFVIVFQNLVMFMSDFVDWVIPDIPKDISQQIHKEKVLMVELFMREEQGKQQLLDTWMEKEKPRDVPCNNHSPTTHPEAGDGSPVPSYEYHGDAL
TMEM16A act – TMEM16A chloride channel activators or potentiators, primary screen, cell-based, HTS. HEK293 TMEM16A/YFP-H148Q/I152L, iodide quench fluorescence; stronger effect = lower value. B-score at 10 µM. 0.3% of 340,000 active. AID 623877, 2012;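 active means fluorescence-ratio B-score plate-corrected deviation score at least 3 library SD below zero, with starting fluorescence score within 5 deviations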;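 further: channel opened by trigger with iodide after compound preincubation; score built on the fluorescence ratio of max minus min over baseline; more negative score means more quench and so TMEM16A activation or potentiation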
CHT PAM – CHT positive allosteric modulators, primary screen, cell-based, membrane potential dye, choline EC20 | 0.49% of 310,000 active | B-score at 10 µM | High affinity choline transporter 1 (Homo sapiens), Q9GZV3 | AID 488977, 2010 | CHT-expressing cells; stronger effect = higher value; LV-AA mutant CHT in HEK293 cells;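 active means initial fluorescence not abnormally high and integrated response B-score, plate-corrected, over 3 SD above library mean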
CHT inh – inhibitors of human choline transporter CHT | High affinity choline transporter 1 (Homo sapiens), Q9GZV3 | CHT-expressing cells, membrane potential dye, choline response; stronger effect = lower value | B-score at 10 µM | 0.86% of 310,000 active | AID 488975, 2010;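 active means B-score over 3 SD under the library average, and starting fluorescence ratio not unusually high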;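 further: choline stimulus applied at its EC90 after an EC20 pre-addition; B-score computed on integrated fluorescence ratio after choline addition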
CHT activ conf – CHT activators, confirmation, cell-based, membrane potential dye, duplicate. shares compounds with CHT PAM. CHT-expressing cells, membrane potential dye fluorescence (FDSS); % of choline EC20–EC90 response window; HEK293 expressing CHT LV-AA mutant; choline added at its EC20. activation, % at 10 µM. 91% of 2,500 active. AID 504833, 2011;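 active means primary screen active, with duplicate mean activation above negative control mean plus 3 SD, cut at about 11% in these data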
HEK293 MP dye – membrane potential response in parental HEK293 cells, counter-screen for CHT activator project, cell-based, membrane potential dye. membrane potential dye fluorescence (FDSS); measured after EC20 choline addition. 62% of 2,500 active. ratio readout change at 10 µM, hits read low. shares compounds with CHT PAM;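 active means duplicate-averaged ratio beyond 3 SD from buffer wells, up or down, though filed actives are nearly all decreases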
Active calls of the source: *; i = inactive; x = no result shown.

SMILES	TMEM16A inh	TMEM16A act	CHT PAM	CHT inh	CHT activ conf	HEK293 MP dye
CCN(CC)CCNS(=O)(=O)c1ccc2c3c(cccc13)C(=O)N2	i	i	7.43*	i	72.9*	-74.4*
Cc1ccc2c(c1)nc(NCCCO)n2C	i	i	i	i	19.4*	-40.6*
COCCCNc1cc(C)nc2ccccc12	i	i	i	i	56.5*	-68.1*
Nc1nc(N2CCN(C(=O)c3ccco3)CC2)nc2ccc(Br)cc12	i	i	i	i	19.9*	-31.6*
Cc1sc2ncnc(NCCCn3ccnc3)c2c1C	i	i	i	i	48.4*	-50.6*
Cc1c(Cl)cnc(NC(=O)COC(=O)[C@@H](NC(=O)c2ccco2)C(C)C)c1Cl	x	i	x	x	x	x
Cc1ccc(Nc2cc(C)nc3ccc(C)cc23)cc1	i	i	i	i	x	x
O=C(OCC(=O)c1cccs1)c1ccc(NC(=O)c2ccco2)cc1	i	i	i	i	x	x
COC(=O)C1=C(C)N(Cc2ccccc2)C(=NCc2ccc(OC)cc2)N[C@H]1c1cccc(F)c1	i	i	i	i	19.6*	i
COC(=O)[C@]1(CC(C)C)N[C@H](c2ccc(SC3CCCCC3)c(OC)c2)[C@@H]2C(=O)N(C)C(=O)[C@@H]21	i	i	i	i	x	x
Cc1ccc2ncnc(Nc3ccccc3)c2c1	i	i	i	i	x	x
CCOC(=O)C(C)On1c(-c2ccccc2)nc2ccc([N+](=O)[O-])cc21 (configuration not stated)	i	i	i	i	15.8*	-20.2*
CCCCCCCC[n+]1cccc2c3ccccc3ccc21	100*	i	6.77*	i	19.3*	-25.9*
Cc1cccc2c(=O)cc(C)n(CC(N)=O)c12	i	i	10.9*	i	67.5*	-78*
CCOC(=O)c1ccc2nc(C)cc(Nc3cccc(C(=O)O)c3)c2c1	i	x	i	i	26.8*	-24.8*
Cc1cc(=O)n2nc(N3CCC(C(=O)NCc4cccnc4)CC3)sc2n1	i	i	i	i	x	x
Cc1c(CCOC(=O)c2cccc([N+](=O)[O-])c2)sc[n+]1CC(=O)c1ccccc1	i	i	i	i	x	x
O=C(NNC(=O)c1ccc2ccccc2c1)Nc1ccc(F)cc1	i	i	i	i	x	x
Cc1ccc(-c2nc3cccnc3o2)cc1NC(=O)COc1ccc(Cl)cc1C	i	i	i	i	x	x
O=C(c1cn(-c2ccccc2)nc1-c1ccccc1)N1CCOCC1	i	i	i	i	x	x
O=[N+]([O-])c1cccc(-c2nnnn2-c2cccc(F)c2)c1	i	i	i	i	x	x
CC(=O)OC1CC(n2ccc(NC(=O)c3ccccc3)nc2=O)OC1CO (configuration not stated)	i	i	i	i	x	x
O=[N+]([O-])c1ccc(OC/C=C2\Oc3ccc([N+](=O)[O-])cc3C2N2CCOCC2)cc1 (configuration not stated)	i	i	7.46*	i	30.1*	i
Cc1c(OC(C)C(=O)NC2CC(C)(C)NC(C)(C)C2)ccc2c3c(c(=O)oc12)CCC3 (configuration not stated)	i	i	6.71*	i	42.8*	-52.2*
O=[N+]([O-])c1ccc2nc(-c3ccc(Cl)cc3)n(OCc3ccccc3)c2c1	i	i	i	i	x	x
COc1ccc(Cl)cc1C(=O)NNC(=S)NC(=O)c1ccc(F)c(F)c1	i	x	i	i	x	x
Cc1ccc2cc(C=O)c(N3CCOCC3)nc2c1C	i	i	i	i	x	x
